Measurements taken from PubChem BioAssay (Tox21).
Results filed as inconclusive are left out. Activity calls are given as the source filed them. Unless noted, the call rests on the fitted dose curve; in most records, active means well fitted curve in the direction sought with a large enough effect in the repeat runs; inconclusive means weak or mixed curves; inactive means no such curve, though single readings can be large; an effect the other way counts as inactive or inconclusive.

Tests used:
[1] = qHTS assay for small molecule agonists of the p53 signaling pathway (AID 651631; calls by dose curve; further: nearly all actives have a fitted effect of over 15% in size)
Procedure, shortened: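 Fluorescence intensity from cleaved LiveBLAzer B/G substrate (2 h, room temperature) served as the signal. Beforehand, HCT-116 reporter cells bearing p53 response elements were treated 16 h at 37 °C with DMSO-dissolved compounds.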

[2] = qHTS assay for small molecules that induce genotoxicity in human embryonic kidney cells expressing luciferase-tagged ATAD5 (AID 651632); further: nearly all actives have a fitted effect of over 15% in size; further: potency means the concentration at half of the fitted maximal effect
Procedure, shortened: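 A rise in luciferase signal from ATAD5-tagged HEK293T cells marks genetic stress. Cells were exposed to compounds for 16 hr at 37C, 5% CO2, then luciferase was quantified after a 30 min room-temperature incubation with Amplite.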

[3] = qHTS assay for small molecule agonists of the p53 signaling pathway - cell viability (AID 651633; calls by dose curve;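 further: p53RE-bla HCT reporter cells with a stable beta-lactamase p53 reporter; series mostly up to about 83 µM; nearly all actives have a fitted effect of over 30% in size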)
Procedure, shortened: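 Viability counter-read: CellTiter-Glo luminescence (30 min, room temperature) in the same p53RE-bla plates. These plates had been exposed to compounds for 16 h at 37 C.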

[4] = qHTS assay for small molecules that induce genotoxicity in human embryonic kidney cells expressing luciferase-tagged ATAD5 - cell viability (AID 651634; calls by dose curve; further: nearly all actives have a fitted effect of over 25% in size; further: potency means the concentration at half of the fitted maximal effect)
Procedure, shortened: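 Cytotoxicity counter-readout: after 15.5 hr compound treatment at 37C, live-cell protease activity in ATAD5-luciferase HEK293T cells measured by CellTiter-Fluor fluorescence, 30 min development at 37C.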

[5] = qHTS assay for small molecule disruptors of the mitochondrial membrane potential - cell viability (AID 720634; calls by dose curve;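 further: human HepG2 liver cancer cells; series mostly up to about 83 µM; nearly all actives have a fitted effect of over 20% in size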)
Procedure, shortened: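 Cytotoxicity was quantified from ATP content by CellTiter-Glo luminescence in the same wells as the MMP dye read-out. HepG2 (2,000 cells/well) were plated overnight and exposed to compounds for 1 hr at 37 C.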

[6] = qHTS assay for small molecule disruptors of the mitochondrial membrane potential (AID 720635); further: potency means the concentration at half of the fitted maximal effect
Procedure, shortened: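 Mitochondrial membrane potential tracked with Mito-MPS dye, red aggregates (ex 540/em 590 nm) against green monomers (ex 490/em 535 nm). Compound treatment 1 hr at 37C, dye 30 min in HepG2.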

[7] = qHTS assay to test for compound auto fluorescence at 590 nm (red) in HepG2 cells (AID 720674)
Procedure, shortened: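 1 hr compound incubation on HepG2 cells, 37 C, 5% CO2; plate read ex 540 nm / em 590 nm; intensities reported as Rose Bengal sodium equivalents.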

[8] = qHTS assay to test for compound auto fluorescence at 535 nm (green) in HepG2 cells (AID 720675)
[9] = qHTS assay to test for compound auto fluorescence at 460 nm (blue) in HEK293 cells (AID 720678)
Procedure, shortened: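 HEK293 cells (2,000/well, medium with 10% dialyzed FBS) attached 4-5 hr, then exposed to compound overnight at 37C, 5% CO2. Blue fluorescence read at 405/460 nm, with triamterene as reference fluorophore.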

[10] = qHTS assay to test for compound auto fluorescence at 590 nm (red) in HEK293 cells (AID 720679)
Procedure, shortened: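 HEK293 cells (2,000/well, 10% dialyzed FBS) attached 4-5 hr, then dosed with compound or DMSO and incubated overnight at 37C, 5% CO2. Red fluorescence read at 540/590 nm, Rose Bengal sodium as reference fluorophore.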

[11] = qHTS assay to test for compound auto fluorescence at 535 nm (green) in HEK293 cells (AID 720680)
[12] = qHTS assay to test for compound auto fluorescence at 460 nm (blue) in HEK293 cell free culture (AID 720681)
Procedure, shortened: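 Blue fluorescence (Ex 405/Em 460 nm, triamterene-equivalent) was read immediately after pin transfer of compound or DMSO into medium (DMEM, 10% FBS) without cells.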

[13] = qHTS assay to test for compound auto fluorescence at 535 nm (green) in HEK293 cell free culture (AID 720682)
Procedure, shortened: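 Intrinsic compound fluorescence is measured in culture medium containing 10% FBS, with excitation at 485 nm and detection at 535 nm, referenced to fluorescein.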

[14] = qHTS assay to test for compound auto fluorescence at 590 nm (red) in HEK293 cell free culture (AID 720683)
Procedure, shortened: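 Red-channel autofluorescence of compounds in culture medium (DMEM, 10% FBS), no cells, measured at 540/590 nm. Rose Bengal sodium is the reference fluorophore for equivalence.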

[15] = qHTS assay to test for compound auto fluorescence at 590 nm (red) in HepG2 cell free culture (AID 720684)
Procedure, shortened: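 Cell-free; medium MEM + 10% FBS; compound or DMSO added by pintool; read Ex 540/Em 590 nm; Rose Bengal sodium as red reference fluorophore.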

[16] = qHTS assay to test for compound auto fluorescence at 460 nm (blue) in HepG2 cell free culture (AID 720685)
Procedure, shortened: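 Cell-free plates of MEM plus 10% FBS received 23 nL compound or DMSO vehicle; blue-channel (405/460 nm) intensity scored against triamterene as reference fluorophore.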

[17] = qHTS assay to test for compound auto fluorescence at 535 nm (green) in HepG2 cell free culture (AID 720686)
[18] = qHTS assay to test for compound auto fluorescence at 460 nm (blue) in HepG2 cells (AID 720687)
Procedure, shortened: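 Blue-channel autofluorescence (Ex/Em 405/460 nm, triamterene-equivalent) was measured after 1 hr compound exposure at 37 C, 5% CO2. Cells were HepG2, plated overnight at 37 C in MEM plus 10% FBS.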

[19] = molecular target: Glucocorticoid receptor (Homo sapiens) (UniProt P04150); assay: qHTS assay to identify small molecule agonists of the glucocorticoid receptor (GR) signaling pathway (AID 720691; active means well fitted activation curve with a large enough effect in the signal ratio in the repeat runs, not every such curve was filed as active; the % refers to the signal ratio)
Procedure, shortened: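 Agonist-mode qHTS in HeLa cells stably expressing a glucocorticoid-response-element beta-lactamase reporter. Fluorescence intensity read with FRET substrate (2 h, room temperature) after 18 h compound treatment at 37 C.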

[20] = molecular target: Glucocorticoid receptor (Homo sapiens) (UniProt P04150); assay: qHTS assay to identify small molecule antagonists of the glucocorticoid receptor (GR) signaling pathway (AID 720692; active means well fitted inhibition curve with a large enough effect in the signal ratio in the repeat runs, not every such curve was filed as active; the % refers to the signal ratio)
Procedure, shortened: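 Inhibition of dexamethasone-driven (5 nM final) beta-lactamase expression was measured in GRE-reporter HeLa cells over 18 h at 37C. Fluorescence was read after 2 h with the B/G FRET substrate at room temperature.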
On the % scale 0 is the no-effect control and ±100 the full control effect.

Sequence of Glucocorticoid receptor (Homo sapiens) (P04150 whole entry, looked up): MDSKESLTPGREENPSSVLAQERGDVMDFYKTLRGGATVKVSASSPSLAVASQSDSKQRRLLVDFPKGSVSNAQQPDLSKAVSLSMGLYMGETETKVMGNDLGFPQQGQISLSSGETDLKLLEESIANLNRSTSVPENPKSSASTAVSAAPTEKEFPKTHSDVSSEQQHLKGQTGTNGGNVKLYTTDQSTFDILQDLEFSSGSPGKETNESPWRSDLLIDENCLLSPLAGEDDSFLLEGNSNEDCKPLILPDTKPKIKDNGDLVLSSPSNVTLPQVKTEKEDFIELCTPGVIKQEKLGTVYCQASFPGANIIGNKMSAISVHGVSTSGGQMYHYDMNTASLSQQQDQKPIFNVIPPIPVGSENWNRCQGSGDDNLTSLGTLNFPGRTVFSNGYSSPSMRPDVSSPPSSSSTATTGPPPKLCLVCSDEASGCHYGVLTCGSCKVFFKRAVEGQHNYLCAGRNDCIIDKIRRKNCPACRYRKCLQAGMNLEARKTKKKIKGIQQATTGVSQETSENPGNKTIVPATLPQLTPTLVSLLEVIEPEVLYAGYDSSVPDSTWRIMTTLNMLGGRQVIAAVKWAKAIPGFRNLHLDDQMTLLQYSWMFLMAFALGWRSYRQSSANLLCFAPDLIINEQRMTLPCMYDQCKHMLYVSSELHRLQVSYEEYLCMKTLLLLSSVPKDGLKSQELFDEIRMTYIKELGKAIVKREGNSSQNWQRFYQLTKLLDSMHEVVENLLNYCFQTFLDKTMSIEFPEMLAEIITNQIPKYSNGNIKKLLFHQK

CC1CCc2nccnc21 (configuration not stated)
inactive: Potency [1] | Potency [2] | Potency [3] | Potency [4] | outcome [5] | Potency [6] | outcome [7] | outcome [8] | Potency [9] | outcome [10] | outcome [11] | Potency [12] | outcome [13] | outcome [14] | outcome [15] | Potency [16] | outcome [17] | Potency [18]

C=C(C)C(=O)OCCC(F)(F)C(F)(F)C(F)(F)C(F)(F)C(F)(F)C(F)(F)F
inactive: Potency [1] | Potency [2] | Potency [3] | Potency [4] | outcome [5] | Potency [6] | outcome [7] | outcome [8] | Potency [9] | outcome [10] | outcome [11] | Potency [12] | outcome [13] | outcome [14] | outcome [15] | Potency [16] | outcome [17] | Potency [18] | Potency [19] | Potency [20]

COc1ccc(C2C(=O)c3ccccc3C2=O)cc1
inactive: Potency [1] | Potency [2] | Potency [3] | Potency [4] | outcome [5] | Potency [6] | outcome [7] | outcome [8] | Potency [9] | outcome [10] | outcome [11] | Potency [12] | outcome [13] | outcome [14] | outcome [15] | Potency [16] | outcome [17] | Potency [18] | Potency [19] | Potency [20]

Nc1ccc(NC(=O)c2ccc(N)cc2)cc1
inactive: Potency [1] | Potency [2] | Potency [3] | Potency [4] | outcome [5] | outcome [7] | outcome [8] | Potency [9] | outcome [10] | outcome [11] | Potency [12] | outcome [13] | outcome [14] | outcome [15] | Potency [16] | outcome [17] | Potency [18]
active: Potency [6] 1.37 µM

CC(=O)N[C@@H](Cc1ccc(O)cc1)C(=O)O
inactive: Potency [1] | Potency [2] | Potency [3] | Potency [4] | outcome [5] | Potency [6] | outcome [7] | outcome [8] | Potency [9] | outcome [10] | Potency [12] | outcome [13] | outcome [14] | outcome [15] | Potency [16] | outcome [17] | Potency [18] | Potency [19] | Potency [20]

Cc1c[nH]c2ccccc12
inactive: Potency [1] | Potency [2] | Potency [3] | Potency [4] | outcome [5] | Potency [6] | outcome [7] | outcome [8] | Potency [9] | outcome [10] | outcome [11] | Potency [12] | outcome [13] | outcome [14] | outcome [15] | Potency [16] | outcome [17] | Potency [18] | Potency [19] | Potency [20]

COC(=O)c1sccc1S(N)(=O)=O
inactive: Potency [1] | Potency [2] | Potency [3] | Potency [4] | outcome [5] | Potency [6] | outcome [7] | outcome [8] | Potency [9] | outcome [10] | outcome [11] | Potency [12] | outcome [13] | outcome [14] | outcome [15] | Potency [16] | outcome [17] | Potency [18] | Potency [19]

CCCC(=O)OC(=O)CCC
inactive: Potency [1] | Potency [2] | Potency [3] | Potency [4] | outcome [5] | Potency [6] | outcome [7] | outcome [8] | Potency [9] | outcome [10] | outcome [11] | Potency [12] | outcome [13] | outcome [14] | outcome [15] | Potency [16] | outcome [17] | Potency [18]

CC(C)Cc1ccc(CC(=O)O)cc1
inactive: Potency [1] | Potency [2] | Potency [3] | Potency [4] | outcome [5] | Potency [6] | outcome [7] | outcome [8] | Potency [9] | outcome [10] | outcome [11] | Potency [12] | outcome [13] | outcome [14] | outcome [15] | Potency [16] | outcome [17] | Potency [18] | Potency [19] | Potency [20]

Nc1nc(-c2ccc([N+](=O)[O-])cc2)cs1
inactive: Potency [1] | Potency [2] | Potency [3] | Potency [4] | outcome [5] | outcome [7] | outcome [8] | Potency [9] | outcome [10] | outcome [11] | Potency [12] | outcome [13] | outcome [14] | outcome [15] | Potency [16] | outcome [17] | Potency [18] | Potency [19] | Potency [20]
active: Potency [6] 3.1 µM

Nc1ccc(N=Nc2ccc(N)cc2)cc1
inactive: Potency [1] | Potency [3] | outcome [5] | outcome [7] | outcome [8] | Potency [9] | outcome [10] | outcome [11] | Potency [12] | outcome [13] | outcome [14] | outcome [15] | Potency [16] | outcome [17] | Potency [18]
active: Potency [2] 5.44 µM | Potency [4] 27.3 µM | Potency [6] 6.85 µM

CC(C)(C(=O)c1cccnc1)c1cccnc1
inactive: Potency [1] | Potency [2] | Potency [3] | Potency [4] | outcome [5] | Potency [6] | fluorescence, relative to Rose Bengal [7] -0.433% [at 18.6 µM] | fluorescence, % of fluorescein control [8] -0.0177% [at 18.6 µM] | fluorescence, % of triamterene [9] -0.0025% [at 18.6 µM] | fluorescence, % of fluorescent control [10] -0.175% [at 18.6 µM] | fluorescence, % of fluorescent control [12] -0.108% [at 18.6 µM] | activity change [13] 0.0185% [at 18.6 µM] | fluorescence, % of fluorescent control [14] 0.0451% [at 18.6 µM] | fluorescence, % of Rose Bengal [15] 0.0034% [at 18.6 µM] | fluorescence, % of fluorescent control [16] -0.0441% [at 18.6 µM] | fluorescence, % of fluorescein control [17] 0.0796% [at 18.6 µM] | fluorescence, % of fluorescent control [18] -0.0372% [at 18.6 µM] | Potency [19] | Potency [20]

CCCCCCC(O)CCCCCCCCCCC(=O)OC (configuration not stated)
inactive: Potency [1] | Potency [2] | Potency [3] | Potency [4] | outcome [5] | Potency [6] | outcome [7] | outcome [8] | Potency [9] | outcome [10] | outcome [11] | Potency [12] | outcome [13] | outcome [14] | outcome [15] | Potency [16] | outcome [17] | Potency [18] | Potency [19]

CC12CC3CC(C)(C1)CC(N)(C3)C2
inactive: Potency [1] | Potency [2] | Potency [3] | Potency [4] | outcome [5] | Potency [6] | outcome [7] | outcome [8] | Potency [9] | outcome [11] | Potency [12] | outcome [13] | outcome [14] | outcome [15] | Potency [16] | outcome [17] | Potency [18] | Potency [19] | Potency [20]
